From PubChem BioAssay
Compounds with a hit are over-represented: about 5.3% of the library has one in this group of screens.
15-hLO-2 inh: qHTS Assay for Inhibitors of 15-hLO-2 (15-human lipoxygenase 2) | Polyunsaturated fatty acid lipoxygenase ALOX15B (Homo sapiens), O15296 | purified 15hLO-2, xylenol orange hydroperoxide absorbance | Potency, µM (series often up to 57.1 µM), for inactives: top-dose activity change, negative = inhibition, usual class: inhibitors | actives 0.56% (n = 110,000); further: potency means the concentration at half of the fitted maximal effect; nearly all actives have a fitted effect of over 60% in size
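Purified human 15hLO-2 (50 nM final) preincubated with compounds 15 min at room temperature in 25 mM Hepes pH 7.5, 0.01% Triton X-100, then 45 uM arachidonic acid added for 90 min; hydroperoxide detected via ferrous/xylenol orange, 573/405 nm absorbance ratio.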
IMPase Li cell: qHTS Assay for Identifying the Cell-Membrane Permeable IMPase Inhibitors: Potentiation with Lithium; CHO-M1 cells, IP1 TR-FRET (IP-One), carbachol + lithium; Potency, µM (highest dose often 59.4 µM), for the others: top-dose activity, negative = IMPase inhibition, most hits filed as inhibitors; actives 0.35% (n = 210,000); AID 1457, 2008;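 further: IP1 builds up when IMPase is blocked and the TR-FRET signal falls; potency means the concentration at half of the fitted maximal effect; plate controls were basal vehicle for no effect and high inhibitor control for full effect; nearly all actives have a fitted effect of over 50% in size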
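CHO cells stably expressing M1 receptor (2000/well, cultured 16–30 h) treated 30 min at 37C with compound plus low lithium. Cytosolic IP1 by TR-FRET (665/620 ratio and 620 channel) after 10 min lysis; AC50 by Hill fit.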
12-hLO inh: qHTS Assay for Inhibitors of 12-hLO (12-human lipoxygenase) | actives 0.12% (n = 150,000) | Potency, µM (titrated, usually from 57.1 µM), for inactives: top-dose activity change, negative = inhibition, most hits filed as inhibitors | Polyunsaturated fatty acid lipoxygenase ALOX12 (Homo sapiens), P18054 | purified 12-hLO, xylenol orange hydroperoxide absorbance; further: potency means the concentration at half of the fitted maximal effect; nearly all actives have a fitted effect of over 55% in size
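Lipoxygenase turnover measured by absorbance at 573 and 405 nm after Fe-XO development. Human 12hLO 150 nM, arachidonate 40 uM, pH 7.0 Hepes buffer with detergent; 15 min compound preincubation, 30 min reaction.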
IMPase inh: qHTS Assay for Identifying the Cell-Membrane Permeable IMPase Inhibitors. Inositol monophosphatase 1 (Rattus norvegicus), P97697. CHO-M1 cells, IP1 accumulation, HTRF TR-FRET ratio. inhibition (IP1 accumulation), % at 46.1 µM. 120,000 tested, under 10 active. AID 901, 2007; active means well fitted curve in the direction sought with a large enough effect in the signal ratio, not every such curve was filed as active; inconclusive means small, poorly fitted or top-dose-only effect, or a change in a side signal; inactive means no such curve, though single readings can be large or run the other way; the % refers to the signal ratio;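 further: cells stimulated with carbachol in lithium chloride buffer; plate controls were DMSO basal wells for no effect and reference inhibitor wells for full effect; higher means more IMPase inhibition seen as more IP1 and lower FRET ratio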
Target sequence (P97697 whole entry, looked up): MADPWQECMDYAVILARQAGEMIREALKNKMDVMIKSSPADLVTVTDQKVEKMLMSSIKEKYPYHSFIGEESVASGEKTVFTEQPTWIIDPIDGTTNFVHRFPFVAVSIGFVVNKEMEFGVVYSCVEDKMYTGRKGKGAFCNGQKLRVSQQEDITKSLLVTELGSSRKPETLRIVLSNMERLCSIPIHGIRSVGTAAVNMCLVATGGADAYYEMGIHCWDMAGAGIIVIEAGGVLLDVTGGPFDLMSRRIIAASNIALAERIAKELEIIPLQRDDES
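The IP-One HTRF competitive assay in carbachol-stimulated CHO-M1 cells quantifies cellular IP1. Compounds spanned up to 46 uM final, and activity is expressed as AC50 from concentration-response fits of the ratio and donor data.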
PNC assembly inh: High Content Assay for Compounds that inhibit the Assembly of the Perinucleolar Compartment; activity change (PNC), negative = inhibition, % at 10 µM; actives 3.1% (n = 140,000); PC3M PTB-GFP, PNC prevalence imaging, 16 h; hits give low values; AID 2417, 2010;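 active means readout at or below -70, meaning at least 70% loss of cells showing the perinucleolar compartment, a nuclear body marking cancer cells; inconclusive means readout between -30 and a set limit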;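 further: plate controls were DMSO wells for no effect and camptothecin positive control wells for full effect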
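Compounds are pinned in duplicate onto adhered PC3M cells stably expressing GFP-tagged PTB and incubated 16 h at 37 C. Cells are then fixed, nuclei stained with Hoechst, and PNC-positive cells counted.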
HPGD block: qHTS Assay for Inhibitors of HPGD (15-Hydroxyprostaglandin Dehydrogenase). 15-hydroxyprostaglandin dehydrogenase [NAD(+)] (Homo sapiens), P15428. purified HPGD, NADH fluorescence kinetic, PGE2 substrate. Potency, µM, for inactives: top-dose activity change, negative = inhibition, most hits filed as inhibitors. actives 4.3% (n = 150,000). AID 894, 2007; active means well fitted inhibition curve with a large enough effect, not every such curve was filed as active; inconclusive means small, poorly fitted or top-dose-only effect, or another doubt; inactive means no such curve, though single readings can be large or run the other way; further: potency means the concentration at half of the fitted maximal effect
Target sequence (P15428 whole entry, looked up): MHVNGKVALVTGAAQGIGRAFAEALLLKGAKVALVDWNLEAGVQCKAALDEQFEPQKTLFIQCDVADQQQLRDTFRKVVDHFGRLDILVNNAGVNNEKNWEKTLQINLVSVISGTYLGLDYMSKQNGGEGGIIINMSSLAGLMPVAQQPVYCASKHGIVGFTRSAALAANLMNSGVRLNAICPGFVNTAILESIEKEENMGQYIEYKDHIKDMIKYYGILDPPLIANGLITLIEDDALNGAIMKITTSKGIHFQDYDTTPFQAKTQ
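20 nM HPGD preincubated 15 min at room temperature with compound in 50 mM Tris-HCl pH 8, 0.01% Tween 20. Started with 1 mM NAD+ and 30 uM prostaglandin E2; NADH fluorescence (360/450 nm) read 5 times over 30-s intervals, last minus first.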
Starred values were filed as active, the others as inactive; ! = repeats disagree; [ ] = another dose, or the depositor's remark. Unless noted, the call rests on the fitted dose curve; in most records, active means well fitted curve in the direction sought with a large enough effect; inconclusive means small, poorly fitted or top-dose-only effect, or another doubt; inactive means no such curve, though single readings can be large; an effect the other way counts as inactive or inconclusive. Unless noted, on the % scale 0 is the no-effect control and ±100 the full control effect.

Results for O=C(NCCCN1CCOCC1)c1ccc(Sc2cccc(Cl)c2)c([N+](=O)[O-])c1 ?
IMPase Li cell: 23%; 12-hLO inh: -1%; PNC assembly inh: -29; HPGD block: -7%

Results for CCOc1ccccc1NC(=S)N1CCC(NC(=O)C(C)(C)C)CC1 ?
IMPase Li cell: 2%

How did Cc1ccc(NC(=O)C2CC(=O)N/C(=N/N=C/c3ccco3)S2)cc1C (configuration not stated) do in these assays?
IMPase Li cell: -1%; 12-hLO inh: 2%; IMPase inh: -4; PNC assembly inh: -9; HPGD block: -6%

What do the screens show for `C=C(C)CSc1cc(C)c(C#N)c2nc3ccccc3n12`?
IMPase Li cell: -26%; 12-hLO inh: -21%; IMPase inh: 1; PNC assembly inh: -93*; HPGD block: inconclusive

Results for COc1cc(NC(=S)NCc2cccnc2)cc(OC)c1OC ?
IMPase Li cell: 8%

Results for Cc1onc(-c2ccccc2Cl)c1C(=O)Nc1nnc(-c2ccc(Br)cc2)s1 ?
15-hLO-2 inh: -8%; IMPase Li cell: 8.9µM*; 12-hLO inh: -3%; IMPase inh: inconclusive; PNC assembly inh: -12; HPGD block: inconclusive

What do the screens show for `Cc1ccc(C(C[N+](=O)[O-])n2nc(C)cc2C)cc1` (configuration not stated)?
15-hLO-2 inh: inconclusive; IMPase Li cell: 26%[38.3 µM]; 12-hLO inh: 4%; IMPase inh: 2; PNC assembly inh: 26; HPGD block: 16µM*

Results for COc1ccc(C(=O)NCC23C=CC(O2)C2C(=O)N(Cc4ccccc4)C(=O)C23)cc1 (configuration not stated) ?
15-hLO-2 inh: -23%; IMPase Li cell: 2%[38.3 µM]; 12-hLO inh: -5%; IMPase inh: 15; PNC assembly inh: -20; HPGD block: -7%

How did Cc1csc(NC(=O)CSc2nnc3ncccn23)n1 do in these assays?
15-hLO-2 inh: -3%; 12-hLO inh: 0%; IMPase inh: 12; PNC assembly inh: inconclusive

How did O=C(Nc1cccc(F)c1)c1ccc(Br)o1 do in these assays?
15-hLO-2 inh: -6%[0.0915 µM]; IMPase Li cell: -10%; 12-hLO inh: 2%[0.00818 µM]; PNC assembly inh: 0; HPGD block: -25%

How did COC(=O)c1cc(N2C(=O)C3C(C2=O)C2(C)C=CC3(C)O2)ccc1Cl (configuration not stated) do in these assays?
15-hLO-2 inh: inconclusive; IMPase Li cell: 21%; 12-hLO inh: -14%; IMPase inh: 10; PNC assembly inh: 55; HPGD block: 2.8µM*

Results for O=C(CSCc1ccc(Cl)cc1)NN=C1CCCCCC1 ?
IMPase Li cell: 6%; 12-hLO inh: -2%; PNC assembly inh: -93*; HPGD block: -14%

How did O=C(N/C(=C/c1cccnc1)C(=O)N1CCOCC1)c1ccccc1Br do in these assays?
IMPase Li cell: -3%; 12-hLO inh: 0%; IMPase inh: 2; PNC assembly inh: -11; HPGD block: -2%

How did CCOC(=O)C(C)Sc1nc2c(c(=O)[nH]c(=O)n2C)n1C/C=C(/C)Cl (configuration not stated) do in these assays?
15-hLO-2 inh: 8%; IMPase Li cell: 8%[38.3 µM]; 12-hLO inh: -8%; IMPase inh: -2; PNC assembly inh: 14; HPGD block: 22µM*

What do the screens show for `O=S(=O)(c1ccc(Br)cc1)c1cnc2ccccc2n1`?
IMPase Li cell: 4%

Results for CC1(C)OCC(CSC2=C(SCC3COC(C)(C)O3)C(=O)c3ncccc3C2=O)O1 (configuration not stated) ?
15-hLO-2 inh: 1%; IMPase Li cell: 49%; 12-hLO inh: -29%; HPGD block: 3.5µM*

Results for O=C1C2C3C=CC(C3=C(c3ccccc3)c3ccccc3)C2C(=O)N1CCO (configuration not stated) ?
15-hLO-2 inh: -7%; IMPase Li cell: 34%[38.3 µM]; 12-hLO inh: 3%; IMPase inh: 13; PNC assembly inh: 8; HPGD block: -5%

How did O=C([C@H](Cc1ccccc1)NS(=O)(=O)c1ccc(Cl)cc1)N1CC[C@@]2(O)CCCC[C@H]2C1 do in these assays?
15-hLO-2 inh: -4%; IMPase Li cell: 5%[38.3 µM]; 12-hLO inh: 7%; IMPase inh: -1; PNC assembly inh: -16; HPGD block: 4%

Results for Nc1nc(Cl)nc2c1ncn2[C@@H]1O[C@@H](CO)[C@@H](O)[C@H]1O ?
15-hLO-2 inh: 1%; 12-hLO inh: -3%; IMPase inh: 2

How did CC(C)(C)NS(=O)(=O)c1cccc(S(=O)(=O)c2cccc(S(=O)(=O)NC(C)(C)C)c2)c1 do in these assays?
15-hLO-2 inh: 21%; IMPase Li cell: -14%[38.3 µM]; 12-hLO inh: -18%; IMPase inh: 5; PNC assembly inh: 3; HPGD block: 20µM*

What do the screens show for `CCCCOC(=O)n1c(=S)oc2cc(Cl)ccc21`?
15-hLO-2 inh: -6%; IMPase Li cell: -3%[38.3 µM]; 12-hLO inh: 3%; IMPase inh: -8; PNC assembly inh: 69; HPGD block: -22%

How did COc1ccc(Nc2nnc(SCC(=O)c3cc(C)n(CC4CCCO4)c3C)s2)cc1 (configuration not stated) do in these assays?
15-hLO-2 inh: -20%; IMPase Li cell: 53%[38.3 µM]; 12-hLO inh: -6%; IMPase inh: 8; PNC assembly inh: 23; HPGD block: -26%

How did O=C(c1ccccc1)c1cc(F)c(N2CCOCC2)cc1Cl do in these assays?
15-hLO-2 inh: -10%; IMPase Li cell: 11%[38.3 µM]; 12-hLO inh: -6%; IMPase inh: 3; PNC assembly inh: -26; HPGD block: 20µM*

Results for Cc1nn(-c2ccccc2)c(C)c1/C=N/NC(=O)c1cc(-c2ccccc2)n[nH]1 ?
15-hLO-2 inh: 35%; IMPase Li cell: 55%[38.3 µM]; 12-hLO inh: 4%; IMPase inh: 19; PNC assembly inh: -87*; HPGD block: -17%

What do the screens show for `O=C(CSc1nc2ccsc2c(=O)n1Cc1ccc(C(=O)O)cc1)NCc1ccco1`?
IMPase Li cell: -2%; 12-hLO inh: -2%; PNC assembly inh: -113*; HPGD block: 20µM*

Results for O=[N+]([O-])c1ccccc1Oc1ncccc1[N+](=O)[O-] ?
IMPase Li cell: 8%

What do the screens show for `Cn1cccc1Cc1nnc(SCC(=O)N2CCCc3ccccc32)n1-c1ccc(F)cc1`?
IMPase Li cell: 13%; 12-hLO inh: -2%; IMPase inh: inconclusive; PNC assembly inh: 19; HPGD block: -3%

How did CCCC(=O)NC(=S)Nc1ccccc1C(=O)OC do in these assays?
15-hLO-2 inh: -10%; IMPase Li cell: 2%[38.3 µM]; 12-hLO inh: 1%; IMPase inh: 2; PNC assembly inh: -108*; HPGD block: -28%

What do the screens show for `O=C(CCn1nnc2ccccc21)N1CCC(O)(c2cccc(F)c2)CC1`?
15-hLO-2 inh: 18%; IMPase Li cell: -20%[38.3 µM]; 12-hLO inh: 1%; IMPase inh: -3; PNC assembly inh: 24; HPGD block: -11%
